Source: PubChem (The Scripps Research Institute Molecular Screening Center)
PME-1 Maybr inh = inhibitors of human PME-1 in Maybridge library; Protein phosphatase methylesterase 1 (Homo sapiens), Q9Y570; recombinant PME-1, FP-Rh probe fluorescence polarization; inhibition, % at 9 µM; 16,000 compounds, 0.5% hits; in the data active = inhibition above about 30%
Target sequence (Q9Y570 whole entry, looked up): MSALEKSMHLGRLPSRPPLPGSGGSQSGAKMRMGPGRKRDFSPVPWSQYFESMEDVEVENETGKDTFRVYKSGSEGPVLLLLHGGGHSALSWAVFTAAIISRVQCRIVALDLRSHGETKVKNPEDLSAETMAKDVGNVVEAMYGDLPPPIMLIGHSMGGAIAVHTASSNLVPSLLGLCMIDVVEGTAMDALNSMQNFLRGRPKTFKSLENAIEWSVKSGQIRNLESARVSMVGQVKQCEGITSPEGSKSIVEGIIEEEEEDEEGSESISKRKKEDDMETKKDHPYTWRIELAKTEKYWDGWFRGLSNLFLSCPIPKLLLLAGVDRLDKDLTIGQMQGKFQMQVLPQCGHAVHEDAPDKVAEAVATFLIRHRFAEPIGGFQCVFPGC
S1P1 ag = activates the human S1P1 receptor | activation, % at 4.5 µM | S1P1 agonist cell-based reporter assay | 16,000 compounds, 1.5% hits | Sphingosine 1-phosphate receptor 1 (Homo sapiens), P21453; in the data active = activation above about 80%
rat GALR2 agon = agonists of rat galanin receptor 2 (GALR2); Galanin receptor type 2 (Rattus norvegicus), O08726; cell-based GALR2 agonist screen; activation, % at 10 µM; 16,000 compounds, 0.5% hits; AID 833, 2007; in the data active = activation above about 15%
* = called active by the depositor. An excerpt weighted towards active compounds, which were near 2.7% of everything screened.

Screening Cc1cc(NC(=O)CN2CCOCC2)n(-c2ccccc2)n1 returned PME-1 Maybr inh 7, S1P1 ag 9 and rat GALR2 agon 137*.
For Nc1c(Cl)cc(C(=O)Nc2cc(Cl)c(Cl)cc2Cl)cc1Cl the results were PME-1 Maybr inh -93, S1P1 ag -24 and rat GALR2 agon 17*.
`O=[N+]([O-])c1cnc(Sc2ccc(C(F)(F)F)cn2)s1` gave PME-1 Maybr inh 0, S1P1 ag -24 and rat GALR2 agon -5.
Screening CCOC(=O)c1sc2nc(C)c(N=Nc3ccccc3)c(C)c2c1N returned PME-1 Maybr inh 6, S1P1 ag -8 and rat GALR2 agon -8.
For COC(=O)c1cc(NC(=O)/C=C/c2ccc(OC)c(OC)c2Cl)ccc1N1CCOCC1 the results were PME-1 Maybr inh -9, S1P1 ag 85* and rat GALR2 agon -6.
`Cc1ccc(NC(=O)c2c(F)cccc2Cl)cc1NS(C)(=O)=O` gave PME-1 Maybr inh -2, S1P1 ag 6 and rat GALR2 agon -7.
`N#Cc1c(F)cccc1NC(=O)c1ccc(Cl)cc1` gave PME-1 Maybr inh -1, S1P1 ag -18 and rat GALR2 agon -8.
`N#CCCN(Cc1cccs1)C(=O)c1cccs1` gave PME-1 Maybr inh 0, S1P1 ag 24 and rat GALR2 agon -5.
Screening CSc1nc(/C=N/c2nc(C)cc(C)n2)c(O)n1Cc1cccc(Cl)c1 returned PME-1 Maybr inh 6, S1P1 ag 103* and rat GALR2 agon -4.
CC(=O)Nc1ccc(/C=N/NC(=O)c2ccc(C(C)(C)C)cc2)cc1 was read as PME-1 Maybr inh 3, S1P1 ag 13 and rat GALR2 agon -8.
For CC1CN(/C=C(\C#N)S(=O)(=O)Cc2ccc(Cl)cc2)CC(C)O1 (stereo not given) the results were PME-1 Maybr inh 5, S1P1 ag 8 and rat GALR2 agon -2.
Screening COc1ccc(NS(=O)(=O)c2ccc(C)cc2)c([N+](=O)[O-])c1 returned PME-1 Maybr inh 8, S1P1 ag 4 and rat GALR2 agon -6.
`Clc1ccc(COc2ccc(-c3noc(C4CC4)n3)cc2)cc1` gave PME-1 Maybr inh -5, S1P1 ag 101* and rat GALR2 agon -8.
Screening O=C(O)CSCC(=O)Nc1cccc(F)c1C(=O)O returned PME-1 Maybr inh 4, S1P1 ag -4 and rat GALR2 agon -6.
`CC(C)(C)c1ccc(NC(=O)c2ccc(N3C(=O)CSCC3=O)cc2)cc1` gave PME-1 Maybr inh -39, S1P1 ag 93* and rat GALR2 agon -6.
`COc1ccc2[nH]c(=S)[nH]c2c1` gave PME-1 Maybr inh 2, S1P1 ag -1 and rat GALR2 agon -3.
`Cn1nc(C(=O)N2CCOCC2)c(S(=O)(=O)N2CCOCC2)c1Cl` gave PME-1 Maybr inh 1, S1P1 ag -12 and rat GALR2 agon -8.
`O=[N+]([O-])c1cc(C(F)(F)F)cc([N+](=O)[O-])c1O/N=C1\CSCc2ccccc21` gave PME-1 Maybr inh -3, S1P1 ag 16 and rat GALR2 agon 40*.
O=C(O)COCC(=O)NCc1c(F)cccc1Cl was read as PME-1 Maybr inh 0, S1P1 ag -11 and rat GALR2 agon -4.
`S=C(NNC(=S)NC1CC2C=CC1C2)Nc1ccc(Br)c(Cl)c1` (stereo not given) gave PME-1 Maybr inh 18, S1P1 ag 16 and rat GALR2 agon -4.
CC(=O)c1ccc(C2CC2(Cl)Cl)cc1 (stereo not given) was read as PME-1 Maybr inh 4, S1P1 ag 0 and rat GALR2 agon -4.
`Oc1[nH]c2ccccc2c1N=Nc1nnc(-c2ccccc2)c(-c2ccccc2)n1` gave PME-1 Maybr inh -2, S1P1 ag 96* and rat GALR2 agon -7.
`CC(C)(C)c1cc(C(=O)NCc2ccc(C#N)cc2)n(Cc2ccccc2)n1` gave PME-1 Maybr inh -2, S1P1 ag 5 and rat GALR2 agon -9.
Screening CCc1ccc(NCN2C(=O)C(=O)c3ccccc32)cc1 returned PME-1 Maybr inh -3, S1P1 ag -13 and rat GALR2 agon -4.
`N/C(=N\OC(=O)c1csc([N+](=O)[O-])c1)c1cccc(C(F)(F)F)c1` gave PME-1 Maybr inh 2, S1P1 ag 45 and rat GALR2 agon -7.
Screening CSc1cccc(NC(=S)NCCCO)c1 returned PME-1 Maybr inh -7, S1P1 ag 7 and rat GALR2 agon -3.
For FC(F)(F)c1cc(-c2cccs2)nc2cc(-c3cccs3)nn12 the results were PME-1 Maybr inh 3, S1P1 ag -3 and rat GALR2 agon 30*.
`O=C(NC(=O)c1c(F)cccc1Cl)C(=O)Nc1ccc(Cl)cc1` gave PME-1 Maybr inh -2, S1P1 ag -24 and rat GALR2 agon 1.
For COc1cc(C(=O)NC2CC(C)CC(C)(C)C2)cc(OC)c1OC (stereo not given) the results were PME-1 Maybr inh 0, S1P1 ag 109* and rat GALR2 agon -2.
c1cncc(-c2csc(-c3cccnc3)n2)c1 was read as PME-1 Maybr inh 34*, S1P1 ag -10 and rat GALR2 agon -5.
Cc1nnc(SCc2ccc([N+](=O)[O-])cc2)s1 was read as PME-1 Maybr inh 1, S1P1 ag -2 and rat GALR2 agon -4.
CCn1c2ccccc2c2cc(N3C(=O)C=CC3=O)ccc21 was read as PME-1 Maybr inh -24, S1P1 ag 110* and rat GALR2 agon -9.
Screening N#C/C(=N\Nc1cccc(C(F)(F)F)c1)S(=O)(=O)c1ccsc1 returned PME-1 Maybr inh 6, S1P1 ag 97* and rat GALR2 agon -10.
For COc1ccc(CCNC(=O)c2ccccc2)cc1OC the results were PME-1 Maybr inh 1, S1P1 ag -7 and rat GALR2 agon -6.
Screening O=c1[nH]c2cccnc2[nH]c1=O returned PME-1 Maybr inh 1, S1P1 ag -1 and rat GALR2 agon 2.
`Nc1ccccc1Sc1cc(C(F)(F)F)cc([N+](=O)[O-])c1Sc1ccccc1N` gave PME-1 Maybr inh 7, S1P1 ag -3 and rat GALR2 agon -6.
For O=S(=O)(Nc1ccc(Cl)cc1)c1ccc(-c2cc(C(F)(F)F)on2)s1 the results were PME-1 Maybr inh 14, S1P1 ag 25 and rat GALR2 agon -1.
Screening O=C(Nc1ccc(-c2cnco2)cc1)c1csc([N+](=O)[O-])c1 returned PME-1 Maybr inh -14, S1P1 ag 105* and rat GALR2 agon -1.
`O=C(Cc1nn[nH]n1)Nc1ccc(F)c(Cl)c1` gave PME-1 Maybr inh -1, S1P1 ag -5 and rat GALR2 agon -6.
Screening FC(F)(F)Oc1ccc(-c2noc(-c3ccno3)n2)cc1 returned PME-1 Maybr inh -2, S1P1 ag 91* and rat GALR2 agon -6.
For O=C(O)CNC(=O)Nc1ccccc1 the results were PME-1 Maybr inh 6, S1P1 ag -16 and rat GALR2 agon -3.
`O=C1C=CC(=O)N1CCc1cccs1` gave PME-1 Maybr inh 4, S1P1 ag 1 and rat GALR2 agon -5.
CCSc1ccc2c3c(cccc13)C(=O)N(Cc1ccccc1)C2=O was read as PME-1 Maybr inh -5, S1P1 ag -31 and rat GALR2 agon 128*.
`COc1ccc(CCNC(C#N)c2ccco2)cc1OC` (stereo not given) gave PME-1 Maybr inh -3, S1P1 ag 105* and rat GALR2 agon -12.
Screening FC(F)(F)c1cc(-c2ccc(-c3ccn[nH]3)o2)cc(C(F)(F)F)c1 returned PME-1 Maybr inh -1, S1P1 ag 102* and rat GALR2 agon 1.
